In all, about 1,100 compounds were measured (“Wnt reporter firefly/Renilla luciferase ratio relative to plate median”: median about 1.1, highest 2% from about 1.6 on). The list comes from a sample in which the highest values are over-represented; it also holds similar structures and randomly drawn compounds.
Tested on: HEK293T (UBE3A T485A transfected, BAR Wnt reporter)
Test: Wnt reporter firefly/Renilla luciferase ratio relative to plate median (fold (linear ratio)); higher = more Wnt/beta-catenin reporter activation
Conditions: 24 h
In short: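 HEK293T cells were seeded at 4500 cells/well in white 384-well plates and grown in DMEM with 10% FBS at 37°C and 5% CO2. The cells were transfected using Fugene 6 with a BAR firefly luciferase Wnt reporter, TK-Renilla and an expression plasmid, and four hours later robots added the chemicals at 0.01–100 uM for 24 h before a Dual-Glo luciferase readout. Wnt activity was taken as the firefly/Renilla ratio and cell health as raw Renilla, each median-centred per plate. Values are averages of four biological replicates.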

Row | SMILES | Wnt reporter firefly/Renilla luciferase ratio (concentration: 0.1 uM) | Wnt reporter firefly/Renilla luciferase ratio (concentration: 1 uM) | Wnt reporter firefly/Renilla luciferase ratio (concentration: 10 uM) | Wnt reporter firefly/Renilla luciferase ratio (concentration: 100 uM) | Wnt reporter firefly/Renilla luciferase ratio (concentration: 0.01 uM) | Wnt reporter firefly/Renilla luciferase ratio (concentration: .1 uM)
1 | Cc1ccc(C(C)C)c(O)c1 [Thymol] | 0.988 | 1.09 | 1.29 | 1.08 | – | –
2 | Cc1cc(F)ccc1-c1cc(N2CC[C@@H](O)[C@H]2CO)ncc1N(C)C(=O)C(C)(C)c1cc(C(F)(F)F)cc(C(F)(F)F)c1 | 1.27 | 1.05 | 1.16 | 0.311 | – | –
3 | CC(C)(C)c1ccc(O)c(C(C)(C)C)c1 [2,4-Di-tert-butylphenol] | 0.984 | 1.32 | 1.13 | 1.1 | – | –
4 | CC(C)=CCCC(C)=CC=O [3,7-Dimethyl-2,6-octadienal] | 1.11 | 1.26 | 1.03 | 1.09 | – | –
5 | CC[C@]1(O)C[C@H]2C[N@](CCc3c([nH]c4ccccc34)[C@@](C(=O)OC)(c3cc4c(cc3OC)N(C=O)[C@H]3[C@@](O)(C(=O)OC)[C@H](OC(C)=O)[C@]5(CC)C=CCN6CC[C@]43[C@@H]65)C2)C1 [Vincristine] | – | – | 0.418 | – | 0.387 | –
6 | CC(=O)c1ccccc1 [Acetophenone] | 1.48 | 1.03 | 1.27 | 1.46 | – | –
7 | CS(=O)(=O)c1ccc([C@@H](C[C@H]2CCC(=O)C2)C(=O)Nc2cnccn2)cc1Cl [Piragliatin] | 1.03 | 0.959 | 1.02 | 1.3 | – | –
8 | NCCO [Ethanolamine] | – | 0.968 | 1.41 | 2.04 | – | 1.09
9 | N#CSCSc1nc2ccccc2s1 [2-(Thiocyanomethylthio)benzothiazole] | 0.88 | 1.09 | 1.06 | – | 0.895 | –
10 | CC(=O)OCCOCCOCCOC(C)=O [Triethylene glycol diacetate] | 1.25 | 1.16 | 1.07 | 1.26 | – | –
11 | CC(C)c1cccc(C(C)C)c1NC(=O)[N-]S(=O)(=O)c1cc(C(C)(C)O)co1.[Na+] | 1.05 | 1.08 | 1.2 | 1.05 | – | –
12 | CC(C)=CCC/C(C)=C\CO [(2Z)-3,7-Dimethylocta-2,6-dien-1-ol] | 1.17 | 0.941 | 1.5 | 1.03 | – | –
13 | CCOC(=O)C(C)Oc1ccc(Oc2nc3ccc(Cl)cc3o2)cc1 (stereo unspecified) [Fenoxaprop-ethyl] | 1.37 | 0.888 | 0.884 | 0.813 | 1.14 | –
14 | CCCCOC(=O)c1ccccc1 [Butyl benzoate] | 1.4 | 0.911 | 1.09 | 1.11 | – | –
15 | CC(=O)OCCC(C)C [3-Methylbutyl acetate] | 1.41 | 0.938 | 1.03 | 1.09 | – | –
16 | NS(=O)(=O)c1cc2c(cc1Cl)NCNS2(=O)=O [Hydrochlorothiazide] | 1.41 | 1.17 | 1.12 | 1.32 | – | –
17 | C#CCOC(=O)[C@@H](C)Oc1ccc(Oc2ncc(Cl)cc2F)cc1 [Clodinafop-propargyl] | 1.37 | 1.14 | 1.25 | 0.479 | 1.28 | –
18 | c1ccc2ccccc2c1 [Naphthalene] | 1.17 | 1.18 | 1.32 | 1.48 | – | –
19 | S=C([S-])NCCNC(=S)[S-].S=C([S-])NCCNC(=S)[S-].[Mn+2].[Zn+2] [Mancozeb] | 0.999 | 0.95 | 0.951 | – | 0.932 | –
20 | COc1ccc(CC(N)C(=O)NC2C(CO)OC(n3cnc4c(N(C)C)ncnc43)C2O)cc1 (stereo unspecified) [Puromycin] | 0.78 | 0.249 | – | – | 0.865 | –
21 | CC1(C)C(=O)NC(=O)N1CO [1-(Hydroxymethyl)-5,5-dimethylhydantoin] | 1.14 | 0.992 | 1.12 | 1.59 | – | –

Row | SMILES | Wnt reporter firefly/Renilla luciferase ratio (concentration: 0.1 uM) | Wnt reporter firefly/Renilla luciferase ratio (concentration: 1 uM) | Wnt reporter firefly/Renilla luciferase ratio (concentration: 10 uM) | Wnt reporter firefly/Renilla luciferase ratio (concentration: 100 uM) | Wnt reporter firefly/Renilla luciferase ratio (concentration: 0.01 uM) | Wnt reporter firefly/Renilla luciferase ratio (concentration: .1 uM)
22 | Nc1ncn([C@@H]2O[C@H](CO)[C@@H](O)[C@H]2O)c(=O)n1 [5-azacytidine] | 1.52 | 1.36 | 0.213 | 2.42 | 1.01 | –
23 | OCC(CO)(CO)CO [Pentaerythritol] | 1.18 | 1.51 | 1.13 | 1.27 | – | –
24 | CCOC(N)=O [Urethane] | 1.05 | 0.955 | 1.11 | 1.3 | – | –
25 | CC[C@H](NC(=O)c1cc(F)ccc1[N-]S(=O)(=O)c1cccc2cccnc12)c1ccccc1.[Na+] | 1.22 | 1.08 | 1.18 | 0.234 | – | –
26 | Nc1ccc(C(=O)O)cc1 [4-Aminobenzoic acid] | 1.22 | 1.07 | 0.948 | 1.2 | – | –
27 | CCCCCCCCCC(=O)O [Decanoic acid] | 1.43 | 1.04 | 1.39 | 0.794 | – | –
28 | COC(=O)c1ccccc1C(=O)O [Monomethyl phthalate] | 1.05 | 1.09 | 1.11 | 1.4 | 1.05 | –
29 | O=c1nc(-c2ccc(C(F)(F)F)cc2)[nH]c2c1CSCC2 | 0.688 | 0.648 | 0.664 | 0.578 | 0.923 | –
30 | O=C([N-]S(=O)(=O)/C=C/c1ccccc1)c1ccc(F)cc1Cl.[Na+] | 1.15 | 1.07 | 0.657 | 0.3 | – | –
31 | O=C(O)/C=C/C(=O)O.O=C1c2ccccc2C(=O)N1CCc1noc(-c2ccc(CN3CCCCCC3)s2)n1 | 1.17 | 1.07 | 0.907 | 0.252 | – | –
32 | CCCCCCCCCCCCCCOS(=O)(=O)[O-].[Na+] [Sodium myristyl sulfate] | 1.14 | 1.11 | 1.06 | 0.293 | – | –
33 | CCNc1ccccc1 [N-Ethylaniline] | 0.799 | 1.03 | 0.96 | 1.2 | – | –
34 | CCCC(=O)O [Butanoic acid] | 1.31 | 1 | 1.12 | 1.62 | – | –
35 | CCCCOC(=O)C(C)Oc1ccc(Oc2ccc(C(F)(F)F)cn2)cc1 (stereo unspecified) [Fluazifop-butyl] | 1.71 | 1.15 | 1.54 | 1.13 | 1.15 | –
36 | NC(=O)N/N=C/c1ccc([N+](=O)[O-])o1 [Nitrofurazone] | 1.22 | 1.02 | 0.506 | 0.32 | – | –
37 | Cc1ccccc1Cl [2-Chlorotoluene] | 0.964 | 0.931 | 1.37 | 1.44 | – | –
38 | OCC1OC(n2cnc3c(NC4CCCC4)ncnc32)C(O)C1O (stereo unspecified) [N6-Cyclopentyl adenosine] | 1.15 | 1.06 | 1.05 | 1.18 | 1.31 | –
39 | CCC(C)N(C)C(=O)c1cc2ccccc2c(-c2ccccc2Cl)n1 (stereo unspecified) | 0.925 | 1.31 | 1.03 | 0.292 | – | –
40 | CCCCCOC(C)=O [Pentyl acetate] | 1.22 | 0.968 | 1.4 | 1.61 | – | –
41 | NC(=O)N1c2ccccc2C=Cc2ccccc21 [Carbamazepine] | 1.35 | 0.977 | 0.997 | 0.929 | – | –
42 | CCOC(=O)C(C)Oc1ccc(Oc2cnc3cc(Cl)ccc3n2)cc1 (stereo unspecified) [Quizalofop-ethyl] | 1.1 | 1.03 | 1.09 | 0.981 | 0.779 | –

Row | SMILES | Wnt reporter firefly/Renilla luciferase ratio (concentration: 0.1 uM) | Wnt reporter firefly/Renilla luciferase ratio (concentration: 1 uM) | Wnt reporter firefly/Renilla luciferase ratio (concentration: 10 uM) | Wnt reporter firefly/Renilla luciferase ratio (concentration: 100 uM) | Wnt reporter firefly/Renilla luciferase ratio (concentration: 0.01 uM) | Wnt reporter firefly/Renilla luciferase ratio (concentration: .1 uM)
43 | OC(Cn1cncn1)(Cn1cncn1)c1ccc(F)cc1F [Fluconazole] | 1.15 | 0.884 | 1.33 | 1.25 | – | –
44 | C#C[C@]1(O)CC[C@H]2[C@@H]3CCc4cc(O)ccc4[C@H]3CC[C@@]21C [17alpha-Ethinylestradiol] | 1.06 | 0.888 | 1.12 | 0.42 | – | –
45 | CCOCCO [2-Ethoxyethanol] | 1.04 | 1.01 | 1.18 | 1.25 | – | –
46 | Oc1ccccc1 [Phenol] | 0.93 | 1.28 | 1.19 | 1.35 | – | –
47 | CS(=O)(=O)O.Cc1cc(CCN2CCN(c3nsc4ccccc34)CC2)cc2c1NC(=O)CC2(C)C | 0.776 | 0.735 | 0.407 | – | – | –
48 | CCOCCOCCOCCO [2-[2-(2-Ethoxyethoxy)ethoxy]ethanol] | 0.979 | 0.929 | 1.01 | 1.62 | – | –
49 | Cl.Nc1ccn([C@@H]2O[C@H](CO)[C@@H](O)[C@@H]2O)c(=O)n1 [Cytarabine hydrochloride] | 1.1 | 0.941 | 0.171 | 0.125 | – | –
50 | CC(C)CC(C=O)NC(=O)C(CC(C)C)NC(=O)C(CC(C)C)NC(=O)OCc1ccccc1 (stereo unspecified) | 0.85 | 2.61 | – | – | 0.993 | –
51 | CCSC(=O)N(CC(C)C)CC(C)C [Butylate] | 1.31 | 1.21 | 1.71 | 0.486 | 1.05 | –
52 | CC(C)(C)c1ccccc1 [tert-Butylbenzene] | 1.01 | 0.913 | 0.895 | 1.16 | – | –
53 | CC[C@H](c1ccc(O)cc1)[C@@H](CC)c1ccc(O)cc1 [meso-Hexestrol] | 0.858 | 1.05 | 0.711 | 0.0535 | – | –
54 | O=C(N[C@@H](Cc1ccccc1)[C@@H](O)C(=O)N1C[C@@H](O)[C@@H](O)C1)c1cc2cc(Cl)ccc2[nH]1 [Ingliforib] | 1.29 | 1.69 | 0.888 | 0.353 | – | –
55 | CCCCC(CC)COC(=O)CC(C(=O)OCC(CC)CCCC)S(=O)(=O)[O-].[Na+] (stereo unspecified) [Docusate sodium] | 0.824 | 1.14 | 0.946 | 0.789 | – | –
56 | OC[C@H]1O[C@@H]2O[C@H]3[C@H](O)[C@@H](O)[C@@H](O[C@H]4[C@H](O)[C@@H](O)[C@@H](O[C@H]5[C@H](O)[C@@H](O)[C@@H](O[C@H]6[C@H](O)[C@@H](O)[C@@H](O[C@H]7[C@H](O)[C@@H](O)[C@@H](O[C@H]1[C@H](O)[C@H]2O)O[C@@H]7CO)O[C@@H]6CO)O[C@@H]5CO)O[C@@H]4CO)O[C@@H]3CO [alpha-Cyclodextrin] | 1.02 | 1.09 | 0.976 | 0.971 | – | –
57 | O=C(OC[C@H]1O[C@@H](OC(=O)c2cc(O)c(O)c(OC(=O)c3cc(O)c(O)c(O)c3)c2)[C@H](OC(=O)c2cc(O)c(O)c(OC(=O)c3cc(O)c(O)c(O)c3)c2)[C@@H](OC(=O)c2cc(O)c(O)c(OC(=O)c3cc(O)c(O)c(O)c3)c2)[C@@H]1OC(=O)c1cc(O)c(O)c(OC(=O)c2cc(O)c(O)c(O)c2)c1)c1cc(O)c(O)c(OC(=O)c2cc(O)c(O)c(O)c2)c1 [Tannic acid] | 0.923 | 1.19 | 1.38 | – | – | –
58 | O=C(O)c1cccc(C(=O)O)c1 [1,3-Benzenedicarboxylic acid] | 1.21 | 1.28 | 1.24 | 1.02 | – | –
59 | O=C(O)c1ccccc1C(=O)OCc1ccccc1 [Monobenzyl phthalate] | 1.1 | 0.986 | 1.31 | 1.16 | – | –
60 | CCCN(CCC)C(=O)SCC | 1.22 | 0.859 | 1.3 | 1.09 | 1.35 | –
61 | O=C(c1ccc(O)cc1O)c1ccc(O)cc1O [2,2',4,4'-Tetrahydroxybenzophenone] | 1.29 | 1.33 | 1.49 | 0.463 | – | –
62 | c1ccc2cc3ccccc3cc2c1 [Anthracene] | 0.982 | 0.92 | 0.951 | 2.12 | – | –
63 | O=C(O)[C@H](O)[C@@H](O)C(=O)O [L-Tartaric acid] | 1.14 | 1.29 | 0.958 | 1.46 | – | –

Source: the supplement of paper PMC9254222
